A selection: hits, their analogues and other compounds. The true share with any hit is near 17%.
S2 tox – viability counter-screen for ATXN expression inhibitors; S2 cells (HEK-293 line with an ATXN2-luciferase reporter) viability, CellTiter-Fluor protease fluorescence, 24 h; Potency, µM (highest dose often 56.7 µM), usual class: cytotoxic; hit rate 0.49% among 400,000; AID 651635; further: nearly all actives have a fitted effect of over 40% in size
TGFb inhibitor – inhibitors of TGF-b signaling; HepG2 CAGA-GFP TGF-b/SMAD3 reporter, GFP fluorescence, 18 h; TGF-beta stimulated, 500 pg/mL final; Potency, µM (doses to about 46.1 µM), actives largely listed as inhibitors; hit rate 1.2% among 410,000; AID 588855; further: nearly all actives have a fitted effect of over 65% in size
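Inhibition of TGF-beta-driven CAGA-GFP reporter expression in HEPG2 cells is measured by cellular GFP fluorescence after 18 h stimulation with 500 pg/mL recombinant TGF-beta in 1% FBS medium at 37 degrees C.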
TDP1 cell CPT – DT40-hTDP1 cell growth loss with CPT | Potency, µM (titrated, usually from 46.2 µM), hits mostly inhibitors | AID 686979 | chicken DT40 Tdp1-/-;hTDP1 cells + 20 nM CPT, ATP luminescence, 48 h | hit rate 12% among 420,000; further: nearly all actives have a fitted effect of over 55% in size
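Cell growth measured by CellTiter-Glo luminescence after a minimum 48 h, 37 C compound exposure with 20 nM CPT in Tdp1-knockout DT40 cells stably expressing hTDP1, seeded 400/well; qHTS titration format.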
HepG2 viability – counter-screen for TGF-b inhibitors: cytotoxicity in HepG2 cells; HepG2 CAGA-GFP viability, ATP luminescence, 18 h; Potency, µM (titrated, usually from 46.1 µM), most hits filed as cytotoxic; hit rate 0.76% among 410,000; AID 588856
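CellTiter-Glo luminescence gave cytotoxicity after 18 hours at 37 degrees C. The cells were HepG2 CAGA-GFP in 1% FBS DMEM, stimulated with 500 pg/mL TGF-beta after compound addition. %Activity was normalised to no-cell wells (complete cell-killing) and DMSO (no toxicity), and curves were fitted and classified.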
DT40 TDP1 no CPT – qHTS for Inhibitors of human tyrosyl-DNA phosphodiesterase 1 (TDP1): qHTS in cells in absence of CPT | DT40 Tdp1-/- hTDP1 cells, no CPT, ATP luminescence, 48 h | Potency, µM (highest dose often 46.2 µM), actives largely listed as inhibitors | hit rate 15% among 420,000 | AID 686978, 2013; further: nearly all actives have a fitted effect of over 55% in size
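Readout: luminescence from CellTiter-Glo after 30 min in the dark at RT. Cells: DT40 Tdp1-/- with stable hTDP1, 400/well. Exposure: compounds alone, ≥48 hr, 37 °C.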
ATXN2 expr inh – reduces ATXN2 reporter expression in HEK-293 cells; HEK-293 ATXN2-luciferase reporter, luminescence, 24 h; Potency, µM (titrated, usually from 57 µM), most hits filed as inhibitors; hit rate 0.72% among 360,000; AID 1745845; further: nearly all actives have a fitted effect of over 55% in size
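ATXN2-luciferase reporter cells (luciferase flanked by upstream and downstream ATXN2 gene portions) were treated 24 h at 37 °C with compounds at up to 57 uM. SteadyGlo luminescence gave expression; GF-AFC fluorescence gave viability.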
Of the large screens only hits and unclear results are named; the others gave an inactive call. The call rests on the fitted dose curve; in most records, active means well fitted curve in the direction sought with a large enough effect; inconclusive means small, poorly fitted or top-dose-only effect, or another doubt; inactive means no such curve, though single readings can be large; an effect the other way counts as inactive or inconclusive.

COC(=O)c1cc(N=C(N)N=C(N)N)cc(C(=O)OC)c1	none (no result: ATXN2 expr inh)
COc1ccc(-c2cc3nc(-c4ccccc4)cc(N4CCN(C(=O)c5ccoc5)CC4)n3n2)cc1	TDP1 cell CPT inconclusive, DT40 TDP1 no CPT 8.2µM
CC(=O)OC1[C@H](Oc2c(O)c(C)c3c4c2[C@@H](C)CC[C@@H]4[C@@H](C)C[C@@H]3C=C(C)C)OC[C@@H](O)[C@@H]1O (stereo not given in full)	TGFb inhibitor 11µM
CN(C)S(=O)(=O)n1cc(/C=C(\NC(=O)c2ccccc2Cl)C(=O)NCCCn2ccnc2)c2ccccc21	TDP1 cell CPT 18µM, DT40 TDP1 no CPT 29µM
CN[C@@H]1[C@@H](O)[C@@H](O[C@@H]2[C@@H](O)[C@H](O[C@H]3O[C@H](CN)[C@@H](O)[C@H](O)[C@H]3O)[C@@H](N)C[C@H]2NC(=O)C(O)CN)OC[C@]1(C)O (stereo not given in full)	none (no result: S2 tox, TGFb inhibitor, HepG2 viability, ATXN2 expr inh)
CCOC(=O)C1CCCN(C(=O)CN2C(=O)c3ccccc3C2=O)C1 (stereo not given)	none
O=c1cnn([C@@H]2O[C@H](CO)[C@@H](O)[C@H]2O)c(=O)[nH]1	TDP1 cell CPT 11.6µM, DT40 TDP1 no CPT 2.31µM
O=C(Nc1ccccc1C(=O)OCc1cc(=O)n2nc(C3CC3)sc2n1)c1cccc(F)c1	none
O=C1C(Cc2ccccc2)Nc2ncnc(N3CCOCC3)c2N1Cc1ccc(Br)cc1 (stereo not given)	S2 tox inconclusive, TDP1 cell CPT inconclusive, DT40 TDP1 no CPT inconclusive
O=C(COc1cccc(NC(=O)c2cccc([N+](=O)[O-])c2)c1)c1ccc(F)cc1	S2 tox inconclusive, TDP1 cell CPT inconclusive, DT40 TDP1 no CPT 13µM, ATXN2 expr inh inconclusive
COc1ccc(NCc2n[nH]c(=O)c3ccccc23)cc1	TGFb inhibitor inconclusive, TDP1 cell CPT inconclusive, DT40 TDP1 no CPT inconclusive
O=C(C[n+]1ccc(C(=O)c2ccccc2)cc1)Nc1ccccc1OC(F)F	TDP1 cell CPT inconclusive, DT40 TDP1 no CPT 16µM
Cc1ccc(OCC(=O)c2cc(C)n(C3CC3)c2C)c([N+](=O)[O-])n1	S2 tox inconclusive, TDP1 cell CPT inconclusive, DT40 TDP1 no CPT 23µM
O=C1Nc2cc(C(=O)NCCN3CCCCCC3)ccc2S/C1=C/c1ccccc1F	S2 tox inconclusive, TGFb inhibitor 10µM, TDP1 cell CPT 7.3µM, HepG2 viability 8.9µM, DT40 TDP1 no CPT 3.7µM (no result: ATXN2 expr inh)
CC(NC(=O)c1ccc(F)cc1)c1ccccc1 (stereo not given)	none
CC12CCC(C(=O)NC3CCCCC3)([C@H](Br)C1=O)C2(C)C (stereo not given in full)	none (no result: ATXN2 expr inh)
N#CC1=C(N)Oc2c(oc(CO)cc2=O)C1c1ccsc1 (stereo not given)	none
O=C(CCn1cnc2ncccc2c1=O)N1CCN(c2cccc(Cl)c2)CC1	DT40 TDP1 no CPT inconclusive
CC(=O)Nc1ccc(-c2csc(NC(=O)C3CC(=O)N(c4ccc5c(c4)OCCO5)C3)n2)cc1 (stereo not given)	TDP1 cell CPT 18.4µM, DT40 TDP1 no CPT 20.6µM (no result: ATXN2 expr inh)
O=C(CSc1nc2ccccc2c(=O)n1-c1ccc(OC(F)F)cc1)NC1CC1	TDP1 cell CPT inconclusive, DT40 TDP1 no CPT inconclusive
O=C(/C=C/c1ccc(F)cc1)N1CCN(c2ccccn2)CC1	none
CC(C)Oc1ccc(CN2CCC2(C)C(=O)Nc2ccc(Cl)c(Cl)c2)cc1 (stereo not given)	TGFb inhibitor inconclusive, TDP1 cell CPT inconclusive, DT40 TDP1 no CPT inconclusive
CC(=O)OC1CC(OC(C)=O)[C@]2(C)C(CC(=O)[C@]3(C)C2CC[C@@]2(C)C(c4ccoc4)OC(=O)C4O[C@@]423)C1(C)C (stereo not given in full)	none (no result: S2 tox, TGFb inhibitor, HepG2 viability, ATXN2 expr inh)
C=CCN=C1N[C@@H](c2cccc(C(F)(F)F)c2)C(C(=O)OC)=C(C)N1CC	TDP1 cell CPT inconclusive, DT40 TDP1 no CPT inconclusive
O=C(Cn1cnc2c(nnn2Cc2ccc(F)cc2)c1=O)NCC1CCCO1 (stereo not given)	none
CCN(C(=O)COC(=O)/C(C#N)=C/c1cc(C)n(CCOC)c1C)c1c(N)n(Cc2ccccc2)c(=O)[nH]c1=O	none
CN1CCN(CC(=O)N2c3ccccc3C(C)(c3ccccc3)CC2(C)C)CC1 (stereo not given)	S2 tox inconclusive, TDP1 cell CPT 16µM, DT40 TDP1 no CPT 18µM, ATXN2 expr inh inconclusive
CC(O)[C@H]1CN=C(N)N1CCc1cc(C(F)(F)F)cc(C(F)(F)F)c1 (stereo not given in full)	none
NC1=NC[C@@H](CC2CCCCC2)N1CCc1cc(C(F)(F)F)cc(C(F)(F)F)c1	S2 tox 17.8µM, TGFb inhibitor inconclusive, TDP1 cell CPT 3.26µM, DT40 TDP1 no CPT 3.66µM, ATXN2 expr inh 20µM
Cc1ccc2nc(CC(O)(c3ccccc3)c3ccccc3)ccc2c1	TDP1 cell CPT inconclusive, DT40 TDP1 no CPT 21µM (no result: ATXN2 expr inh)
C=CCn1cnc2c(c1=O)c1nc3ccccc3nc1n2/N=C/c1cccc(OC)c1	S2 tox inconclusive
O=C1c2ccccc2N[C@@H]2C=CC[C@@H]2N1O	none
COc1ccc(OCC(=O)N(C)CC2COc3ccccc3O2)cc1 (stereo not given)	TDP1 cell CPT 18µM, DT40 TDP1 no CPT inconclusive
Cc1noc(Cn2c(=O)c3ccccc3n(CC(=O)Nc3ccc(C(C)C)cc3)c2=O)n1	TGFb inhibitor inconclusive, TDP1 cell CPT inconclusive, DT40 TDP1 no CPT 16.4µM (no result: S2 tox, ATXN2 expr inh)
CCc1nnc2c(Nc3ccc(N(CC)CC)cc3C)nc3ccccc3n12	TDP1 cell CPT 18.4µM, DT40 TDP1 no CPT 18.4µM (no result: S2 tox, ATXN2 expr inh)
O=C1SC(SCc2ccccc2Cl)=N/C1=C\c1ccc(C(=O)O)cc1	none
COc1ccc(OC)c2c1sc(=NC(=O)C(C)C)n2C	TDP1 cell CPT 23µM, DT40 TDP1 no CPT inconclusive
COc1ccc(CN2CCC2(C)C(=O)Nc2cnc3ccccc3c2)c2ccccc12 (stereo not given)	S2 tox inconclusive, TGFb inhibitor inconclusive, TDP1 cell CPT inconclusive, DT40 TDP1 no CPT inconclusive
